The whole screen tested about 350,000 compounds, of which about 9,900 (2.8%) were called active. Another 15% or so got no clear call; they are omitted. Calls follow the shape of the dose curve; as a rule, active = well fitted activation curve with a large enough effect; inconclusive = small, poorly fitted or top-dose-only effect; inactive = no such curve, though single readings can be large or run the other way. The list comes from a sample in which actives are over-represented; it also holds similar structures and randomly drawn compounds. A call without a number means that no potency is given here.
Potency is read from the fitted curve at half-maximal effect.

This assay is described as follows: A quantitative high throughput screen for small molecules that induce DNA re-replication in MCF 10a normal breast cells. Also: nearly all actives have a fitted effect of over 50% in size. As to conditions: MCF 10A DNA re-replication, Hoechst nuclear intensity, 48 h; series mostly up to 46.1 µM.
As to `Cc1ccc(Nc2nc(-c3ccc(O)cc3O)cs2)nc1`, the Potency result was “inactive”.

Take `Cc1ccc(C(=O)NNC(=O)CSc2nnc3ccccn23)cc1`: the Potency entry was “inactive”.

Turning to `COc1cc(C(=O)Nc2oc(-c3ccccc3)c(-c3ccccc3)c2C#N)cc(OC)c1OC`, the Potency entry is “inactive”.

In the case of `O=C(NCc1ccncc1)C(=O)NCC1OCCN1S(=O)(=O)c1ccc(Br)cc1` (centres undefined), the Potency is 18.4 µM (active).

`Cn1c(=O)c2c(SCC(=O)N3CCOCC3)nc(C3CC3)nc2n(C)c1=O`: the Potency result was “inactive”.

As to `CCOc1ccc(OCC)c(NC(=O)CCS(=O)(=O)c2ccc(C)cc2)c1`, the Potency result is “inactive”.

For `CN(C)S(=O)(=O)c1ccc(C(=O)NCC(C)(C)N2CCOCC2)cc1`, the Potency entry is “inactive”.

In the case of `O=C(CSC(=S)N1CCOCC1)c1cc(Br)cc(Br)c1O`, the Potency entry is “inactive”.

Regarding `S=c1[nH]nc(COc2ccccc2)n1-c1ccccc1`, the Potency result is “inactive”.

With `CC(=O)Oc1ccc(N(C(C)=O)S(=O)(=O)c2ccc3ccccc3c2)cc1Br`, the Potency is 13 µM (active).

`CC(C)Cn1c(SCC(=O)Nc2ccc(Cl)cc2F)nc(O)cc1=O`: the Potency result was “inactive”.

For the compound `CN(Cc1ccccc1)C(=O)COC(=O)/C=C/c1ccc2c(c1)OCO2`, the Potency result was “inactive”.

As for `CSc1ncc(Sc2ccccc2)c(C(=O)O)n1`, the Potency result was “inactive”.

For `O=[N+]([O-])c1ccc(C=NN=Cc2ccc([N+](=O)[O-])cc2)cc1`, the Potency result is “inactive”.

On to `Cc1nc(SCC(=O)NC2CCCCC2C)c(C#N)c(C)c1C` (centres undefined), for which the Potency entry was “inactive”.

Take `CCN(CC(=O)NCc1ccc(F)cc1)S(=O)(=O)c1ccc(Cl)s1`: the Potency entry is “inactive”.

`C[C@H](NC(=O)c1[nH]cnc1C(=O)Nc1nccs1)c1ccccc1`: the Potency result was “inactive”.

With `Cc1cccc(C(=O)OCC(=O)NC(C)C2CC3CCC2C3)c1O` (centres undefined), the Potency entry was “inactive”.

For the compound `Cc1ccc(S(=O)(=O)CC(=O)Nc2nnc(C)s2)cc1`, the Potency entry is “inactive”.

Turning to `CCc1noc(C)c1C(=O)Nc1nc2ccc(OC)cc2s1`, the Potency result is “inactive”.

For the compound `O=C(c1ccc(Cl)cc1)c1ccc(OCC(O)CN2CCCCC2)cc1` (centres undefined), the Potency is 5.01 µM (active).

Take `N#Cc1ccc(CN2CCN(CC(=O)Nc3ccccc3C(=O)NC3CC3)CC2)cc1`: the Potency entry is “inactive”.

On to `Cc1ccc(S(=O)(=O)N(C)C)cc1NC(=O)CN1c2cccc3cccc(c23)S1(=O)=O`, for which the Potency result is “inactive”.

In the case of `CC(=O)Nc1ccc(/C=N/Nc2ccc(C(=O)c3c(C)cc4ccccn34)cc2[N+](=O)[O-])cc1`, the Potency result was “inactive”.

As to `O=S(=O)(NCC1CN(S(=O)(=O)c2ccc3c(c2)OCCO3)C1)c1c(F)cccc1F`, the Potency result was “inactive”.

`CCOC(=O)/C(C#N)=C/c1ccc(OCC(=O)Nc2ccccc2)c(OC)c1`: the Potency entry was “inactive”.

Take `COc1cccc(N(CC(=O)Nc2cccc(F)c2)S(C)(=O)=O)c1`: the Potency entry is “inactive”.

Regarding `COc1ccc2nc(Nc3nc(-c4cc5ccccc5oc4=O)cs3)sc2c1`, the Potency is 5.8 µM (active).

On to `C/C(=N\NC(=O)c1ccoc1C)c1ccccc1O`, for which the Potency is 7.31 µM (active).

As to `CN1CCN(C(=O)C2=C[C@H](c3ccc4c(c3)OCO4)C[C@H](OCc3ccc(CO)cc3)O2)CC1`, the Potency is 8.2 µM (active).

`COc1cc(OC)c(N2CC(C(=O)Nc3cc(Cl)ccc3N3CCOCC3)CC2=O)cc1Cl` (centres undefined): the Potency is 18.4 µM (active).

With `O=C(CNC(=O)c1n[nH]c2ccccc12)Nc1cc(Cl)ccc1Cl`, the Potency entry is “inactive”.

As to `Cc1ccc(NC(=O)C2CCC(C(C)(C)C)CC2)cc1S(=O)(=O)N1CCOCC1` (centres undefined), the Potency is 18.4 µM (active).

Consider `O=C(Cc1ccc(Br)cc1)N1CCN(c2ccccn2)CC1`, for which the Potency result is “inactive”.

For `FC(F)(F)c1cc(-c2ccco2)nc(NCc2ccc(Cl)cc2)n1`, the Potency is 16.4 µM (active).

With `NC(=O)c1cc(-c2cccnc2)nc2ccc(Br)cc12`, the Potency entry was “inactive”.

For `COc1ccc(C(=O)Nc2ccc(N3CCC(C)CC3)cc2)cc1Br`, the Potency result was “inactive”.

For the compound `CC(C)(C)OC(=O)C[C@@H]1C/C=C\C[C@@H](CC(=O)N[C@@H](CO)Cc2ccccc2)C(=O)N2CCC[C@H]2COC1=O`, the Potency entry is “inactive”.

As for `CCN1C[C@@H]2[C@@H]3C(=O)N(Cc4ccccc4)C(=O)[C@@H]3[C@](Cc3ccccc3)(C(=O)OC)N2C1=NC1CCCCC1`, the Potency result is “inactive”.

As to `CCCN(CC1CC1)C(=S)NC(=O)c1ccccc1Br`, the Potency entry was “inactive”.

On to `O=C(Nc1cccnc1)c1ccc(Cl)cc1[N+](=O)[O-]`, for which the Potency result was “inactive”.

For the compound `O=C(NCCN1CCOCC1)/C(=C/c1ccc(F)cc1)NC(=O)c1ccccc1`, the Potency result was “inactive”.

Regarding `O=C(NCCc1ccco1)c1ccc(OCc2cn3ccccc3n2)cc1`, the Potency result is “inactive”.

In the case of `CC(C)Sc1nc(N)nc2c1ncn2C1OC(CO)C(O)C1O` (centres undefined), the Potency result is “inactive”.

Take `Cc1ccc(O)c(CNc2nc3ccccc3[nH]2)c1`: the Potency result was “inactive”.

As to `CCOC(=O)N(Cc1ccccc1)C1CC1`, the Potency result is “inactive”.

`COc1cccc(C(=O)Nc2nc3ccc(S(C)(=O)=O)cc3s2)c1`: the Potency entry is “inactive”.

As for `CCN(CC)S(=O)(=O)c1ccc(Cl)c(NC(=O)c2ccncc2)c1`, the Potency result was “inactive”.

For `COc1cccc(-c2cc(C(=O)N/N=C/c3ccc(OC)c(COC(C)=O)c3)c3ccccc3n2)c1`, the Potency entry was “inactive”.

For the compound `C[C@@H]1ON(C)[C@H]2C[C@H]3c4cc(N5CCN(C)CC5)ccc4CCN3C(=O)[C@@H]12`, the Potency entry was “inactive”.

Consider `Nc1ncnc2c1cnn2C1CC(O)C(CO)O1` (centres undefined), for which the Potency result was “inactive”.

In the case of `Cc1ccc(CNC(=O)CCNC(=O)Cn2ccc3ccccc3c2=O)cc1`, the Potency entry was “inactive”.

With `CCOC(=O)C1=CN(Cc2ccc(Br)cc2)S(=O)(=O)N(C)C1C` (centres undefined), the Potency entry was “inactive”.

Take `CCN(CC(=O)Nc1c(F)cccc1F)C(=O)Cc1cccs1`: the Potency entry is “inactive”.

As to `O=C(Nc1ccccc1N1CCCCC1)c1ccc2nccnc2c1`, the Potency is 20.6 µM (active).

For `CC(=O)Nc1cccc(-c2cnc3ccccc3n2)c1`, the Potency result is “inactive”.

`CC(C)(C)OC(=O)CNC(=O)c1[nH]cnc1C(=O)N[C@@H](CCCCN)C(=O)OC(C)(C)C`: the Potency result is “inactive”.

Consider `C=CCC[C@H](Cc1ccc(F)cc1)C(=O)OC[C@H](C)NC(=O)[C@H](CC=C)CC(=O)N(CCO)Cc1ccccc1`, for which the Potency entry is “inactive”.

`O=c1c2ccccc2nc2n1C1(CCCCC1)Cc1ccccc1-2`: the Potency was 18.4 µM (active).

In the case of `Cc1cc(C(F)(F)F)nn1-c1nc(-c2ccco2)cc(C(F)(F)F)n1`, the Potency entry is “inactive”.

Turning to `Cc1ccc(C)c(OCC(=O)NNC(=O)C2CCC2)c1`, the Potency result is “inactive”.

On to `CCCc1ccc(-c2c(C)sc(NC(=O)c3ccnn3C)c2C#N)cc1`, for which the Potency is 16.4 µM (active).

Regarding `CS(=O)(=O)c1ccc(C(=O)NNC(=O)c2cccs2)cc1`, the Potency result is “inactive”.

Take `COc1ccc2[nH]c3c(c2c1)CCN1C(=O)C(CC(=O)NCc2cccc(C(F)(F)F)c2)C[C@H](C(=O)N2CCOCC2)[C@@]31C` (some centres undefined): the Potency entry is “inactive”.
